Rows were chosen to be rich in hits. Some 12% of all compounds tested hit in one or more screens of this group.
PLK1 PBD block – qHTS for Inhibitors of PLK1-PDB (polo-like kinase 1 - polo-box domain): Primary Screen; Potency, µM, inactives show max response, negative = inhibition, actives largely listed as inhibitors; Plk1 PBD binding of FITC phosphopeptide, fluorescence polarization; AID 720504, 2013; Serine/threonine-protein kinase PLK1 (Homo sapiens), P53350; hit rate 2.8% among 360,000; further: series mostly up to about 57 µM; on the % scale 0 is the no-effect control and ±100 the full control effect; nearly all actives have a fitted effect of over 65% in size
Sfp inh – qHTS Assay for Inhibitors of Bacillus subtilis Sfp phosphopantetheinyl transferase (PPTase). Biochemical Sfp PPTase activity, qHTS. Potency, µM, inactives show largest response in the series, negative = inhibition, usual class: inhibitors. hit rate 3.5% among 310,000. AID 1490, 2009;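 further: the enzyme is Sfp with the accession as filed and its product quenches rhodamine fluorescence; 0% = enzyme reaction without inhibitor and -100% = no enzyme wells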
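Sfp 15 nM + cpd, 15 min RT; start w/ rhodamine-CoA 5 uM, BHQ-2-YbbR 12.5 uM (final); 50 mM Hepes pH 7.6, 10 mM MgCl2, 0.01% NP-40, 0.01% BSA; read 525/598 nm at 0 and 30 min.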
JMJD2A Tudor – qHTS Assay for Inhibitors of JMJD2A-Tudor Domain. Lysine-specific demethylase 4A (Homo sapiens), O75164. AlphaScreen JMJD2A-Tudor / H3K4me3 peptide binding. Potency, µM (highest dose often 114 µM), inactives show top-dose activity change, negative = inhibition, most hits filed as inhibitors. hit rate 4.4% among 390,000; further: on the % scale 0 is the no-effect control and ±100 the full control effect; nearly all actives have a fitted effect of over 50% in size
HP1b chromo inh – HTS for Inhibitors of HP1-beta Chromodomain Interactions with Methylated Histone Tails; Chromobox protein homolog 1 (Homo sapiens), P83916; AlphaScreen HP1-beta / biotin-H3K9me3 peptide binding; Potency, µM (titrated, usually from 114 µM), without a hit: at the highest dose activity change, negative = inhibition, most hits filed as inhibitors; hit rate 0.56% among 390,000; AID 540317, 2011; further: nearly all actives have a fitted effect of over 70% in size
Target sequence (P83916 whole entry, looked up): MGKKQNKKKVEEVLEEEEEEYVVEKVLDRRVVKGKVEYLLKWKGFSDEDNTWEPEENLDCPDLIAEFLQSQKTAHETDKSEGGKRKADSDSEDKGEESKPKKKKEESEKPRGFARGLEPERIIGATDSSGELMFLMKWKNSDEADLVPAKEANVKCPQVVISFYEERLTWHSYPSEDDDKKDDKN
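Compound inhibition of the preformed complex between 50 nM HP1-beta and 50 nM biotinylated H3K9me3 peptide was read by AlphaScreen. Buffer was PBS pH 7.4 with 0.01% Tween-20. Incubations ran 30 min at room temperature, with 10 ug/mL donor/acceptor beads.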
G9a block – qHTS Assay for Inhibitors of Histone Lysine Methyltransferase G9a. Histone-lysine N-methyltransferase EHMT2 (Homo sapiens), Q96KQ7. G9a H3K9 monomethylation, AlphaScreen, 2 h. Potency, µM (top dose mostly 102 µM), for the others: at the top dose activity, negative = inhibition, usual class: inhibitors. hit rate 8.8% among 350,000. AID 504332, 2011; further: on the % scale 0 is the no-effect control and ±100 the full control effect; nearly all actives have a fitted effect of over 75% in size
Target sequence (Q96KQ7 913-1193 limits assumed): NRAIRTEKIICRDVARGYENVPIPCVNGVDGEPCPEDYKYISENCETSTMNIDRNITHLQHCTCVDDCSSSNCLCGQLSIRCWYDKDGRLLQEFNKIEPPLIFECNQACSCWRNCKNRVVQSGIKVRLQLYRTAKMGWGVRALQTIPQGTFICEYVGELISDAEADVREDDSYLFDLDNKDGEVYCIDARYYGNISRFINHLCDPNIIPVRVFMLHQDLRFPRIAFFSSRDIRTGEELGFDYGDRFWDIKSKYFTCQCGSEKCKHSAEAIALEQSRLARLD
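Signal arises when biotinylated H3K9 peptide, once monomethylated, bridges streptavidin donor and antibody-captured acceptor beads. Enzyme at 20 nM was preincubated 15 min with test compounds; peptide 500 nM and SAM 20 uM then reacted for 2 h.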
BAZ2B block – qHTS Assay for Inhibitors of BAZ2B; Bromodomain adjacent to zinc finger domain protein 2B (Homo sapiens), Q9UIF8; AlphaScreen BAZ2B-H3K14Ac peptide displacement; Potency, µM (doses to about 114 µM), inactives show at the top dose activity change, negative = inhibition, most hits filed as inhibitors; hit rate 4.4% among 360,000; AID 504333, 2011; further: on the % scale 0 is the no-effect control and ±100 the full control effect; nearly all actives have a fitted effect of over 60% in size
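Protein-peptide AlphaScreen: BAZ2B 50 nM, b-H3K14Ac 50 nM, 1x PBS pH 7.4 + 0.01% Tween-20. Preincubation 30 min RT; cpd 30 min RT (top 110 uM); beads 20 min RT, light-protected.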
* marks the source's active call; other numbers are inactive results; ? = inconclusive; / = not tested or not shown; [ ] = dose if it differs, or a comment. The call rests on the fitted dose curve; in most records, active means well fitted curve in the direction sought with a large enough effect; inconclusive means small, poorly fitted or top-dose-only effect, or another doubt; inactive means no such curve, though single readings can be large; an effect the other way counts as inactive or inconclusive. Potency means the concentration at half of the fitted maximal effect.

SMILES	PLK1 PBD block	Sfp inh	JMJD2A Tudor	HP1b chromo inh	G9a block	BAZ2B block
Cc1ccc(C)c(NC(=O)Cc2nc(CNCC(C)C)cs2)c1	-8.9%	1.7%	-23.6%	12.0%	-21.9%	-37.5%
Cc1ccc(NC(=S)N2CCC(NC(=O)c3ccc(C)cc3)CC2)cc1	-1.3%	9.0%	-18.2%	-4.8%	79.4µM*	-1.0%
COc1ccc(C2/C(=C(/O)c3ccc4c(c3)CC(C)O4)C(=O)C(=O)N2CCCN2CCOCC2)cc1 (centres undefined)	-20.2%	3.5%	?	12.9%	44.7µM*	-26.7%
O=C1NCCCc2c1oc1cc(Br)c(O)c(Br)c21	-7.2%	-12.8%	-19.4%	-4.0%	50.1µM*	-2.5%
CCS(=O)(=O)c1ccc2oc(SCC(=O)N3CCCCC3)nc2c1	0.6%	2.7%	12.4%	25.2%	26.5%	-1.3%
Cc1ccc(SCCCCN2CCOCC2)cc1	-13.1%	-0.6%	-19.2%	25.6%	-27.3%	-5.1%
Cc1ccc(S(=O)(=O)N2[C@@H](c3ccc(Cl)cc3)C(C(=O)O)=CC[C@H]2c2ccc(Cl)c(Cl)c2)cc1	?	/	-31.5%	18.2%	19.8%[2.33 µM]	?
COc1ccc(C(=O)N=S2CCN(C(=O)c3ccc(Cl)cc3)CC2)cc1	1.6%	-2.5%	-3.4%	74.7%	25.1µM*	-22.8%
CCC(C)C(=O)Nc1nc(C)c(-c2csc(Nc3cc(OC)ccc3OC)n2)s1 (centres undefined)	3.8%	6.1%	50.1µM*	-17.2%	22.4µM*	50.1µM*
N#C/C(=C\c1ccc(-c2ccccc2C(=O)O)o1)c1nc2ccccc2[nH]1	?	0.2%	20µM*	5.0%	39.8µM*	79.4µM*
CC(=O)Nc1ccc([C@H]2[C@H](C)CC[C@H]3C(=O)N4[C@@H](CC[C@@H](C)[C@@H]4c4ccc(NC(C)=O)cc4)C(=O)N32)cc1	/	20.9%	/	/	?	56.2µM*
O=C(Nc1nncs1)c1ccc2c(c1)OCO2	-5.1%	21.1%	2.1%	19.2%	50.1µM*	-2.9%
O=C(COC(=O)/C=C/c1ccco1)NCc1ccc2c(c1)OCO2	-5.0%	0.5%	-19.2%	-0.3%	56.2µM*	70.8µM*
CCc1ccc(NC(=S)Nc2cccc3cnccc23)cc1	-51.3%	22.4µM*	-15.1%	-4.4%	44.7µM*	?
CCc1cccc(C)c1Nc1c(-c2ccc(N3CCOCC3)cc2)nc2ncccn12	/	/	39.8µM*	?	10µM*	28.2µM*
Cc1ccc(C)c(N(C)S(=O)(=O)c2ccc3[nH]cc(C(=O)NC4CCCC4)c(=O)c3c2)c1	/	/	?	0.4%	2.2%[59 µM]	-17.3%
CCCn1c(C(=O)OC)cc2c1ccn2-c1ccc(F)cc1	0.2%	?	?	-10.3%	70.8µM*	?
CCOC(=O)C1=CCN(S(=O)(=O)c2ccccc2C)C1c1ccc(F)cc1 (centres undefined)	-11.0%	/	/	/	/	/
COc1ccc(-c2csc3ncnc(N4CCN(c5ccccc5O)CC4)c23)cc1	1.7%	-5.4%	-30.1%	-3.2%	/	-8.8%
CC[C@@H](C)[C@H](CNC)NC[C@@H](Cc1cccc2ccccc12)NCCc1cccc(C(F)(F)F)c1	-15.3%	79.4µM*	?	9.5%	44.7µM*	?
COC(=O)C1=C(C)N(Cc2ccccc2)C(=NCc2cccc(Cl)c2)N[C@H]1c1cccc(F)c1	2.3%	56.2µM*	-21.7%	2.7%	/	-5.9%
CC(=O)Nc1cccc(/C(C)=N/NS(=O)(=O)c2ccccc2)c1	-8.8%	13.1%	-8.4%	37.0%	-44.1%	-18.8%
CCCCCCCCCCCCC/C=C/C(O)C(COP(=O)(O)OCCN)NC(=O)CCCCCCCCCCCCCCCCC (centres undefined)	/	-1.2%	/	/	/	/
Cn1c(=O)[nH]c(=O)c2c1nc(SCCO)n2CC(O)COc1ccccc1 (centres undefined)	23.8µM*	5.01µM*	-21.1%	?	15.8µM*	-25.8%
O=C(Cn1c(=O)n(Cc2nc(-c3ccccc3)no2)c(=O)c2cc3c(cc21)OCO3)Nc1cccc(C(F)(F)F)c1	/	/	-9.3%	24.5%	-14.7%[59 µM]	-11.9%
SMILES	PLK1 PBD block	Sfp inh	JMJD2A Tudor	HP1b chromo inh	G9a block	BAZ2B block
Cc1nc2cncnc2n(C2CC2)c1=O	/	20.5%	/	/	-32.4%[0.501 µM]	/
O=C1CSC(=S)N1/N=C/c1ccc(C(F)(F)F)cc1	?	-4.8%	-30.8%	12.2%	79.4µM*	-14.7%
CCCCC(=O)N(C)c1c(CC)nc2c(OCCOc3ccccc3)cccn12	-17.8%	/	/	/	/	/
C=CCOc1cccc(C2/C(=C(\O)c3ccc4c(c3)OCCO4)C(=O)C(=O)N2CCN2CCOCC2)c1 (centres undefined)	-7.9%	14.3%	-22.9%	48.1%	39.8µM*	?
Cc1ccc2nc(COc3cccc(NC(=O)COc4ccc(F)cc4)c3)cc(=O)n2c1	/	/	-6.8%	12.3%[57 µM]	13.8%[59 µM]	7.9%
CC(=O)c1ccc(NC(=O)C[n+]2cccc(C)c2)cc1	1.8%	10.8%	-15.1%	32.1%	7.2%	-12.4%
CCc1cccc(NC(=O)C2CCCN(S(=O)(=O)c3cccnc3)C2)c1 (centres undefined)	6.2%	12.9%	7.4%	51.1%	42.6%	-16.3%
O=[N+]([O-])c1ccc(/C=C/C2=NN(c3ccccc3)C(c3ccco3)C2)o1 (centres undefined)	3.6%	-6.5%	3.16µM*	?	31.6µM*	31.6µM*
C[C@]12CCC[C@H](O1)c1c(cc3c(c1O)C(=O)c1c(O)cc(O)cc1C3=O)O2	?	/	35.5µM*	?	/	/
O=C(/C=C/c1ccco1)OCc1nnc(-c2ccccc2)o1	-6.5%	-16.2%	-26.2%	5.7%	50.1µM*	50.1µM*
CCN(CC)S(=O)(=O)c1cccc(-c2n[nH]c(=S)n2CC(C)C)c1	-8.9%	-29.6%	10µM*	8.2%	3.16µM*	4.9%
COc1ccc(Cc2nc3ccc(C(=O)NCc4cccc(C)n4)cc3o2)cc1OC	-2.8%	/	/	/	/	/
CCCCn1c(N)c(N(CCOC)C(=O)c2cc(-c3ccccc3)nc3ccccc23)c(=O)[nH]c1=O	-10.8%	/	-10.3%	25.0%	-8.7%[59 µM]	-5.0%
NC(=O)c1ccc(NC(=O)CN2CCN(c3ccccc3)CC2)cc1	-1.2%	3.0%	-11.3%	42.2%	/	?

Screens deposited in PubChem by National Center for Advancing Translational Sciences (NCATS).
